# Inconclusive results are not listed. Entries that show only a call come without a potency. Active and inactive are the calls of the source. Calls come from the whole dose curve; as a rule, active = well fitted activation curve with a large enough effect; inconclusive = small, poorly fitted or top-dose-only effect; inactive = flat fitted curve, though single readings scatter.
# Assay: qHTS for Inhibitors of Cell Surface uPA Generation: FP59 Counterscreen for Cherry-picked Compounds
# Settings: FP59 anthrax toxin cytotoxicity counterscreen, cells; series mostly up to 115 µM
row,SMILES,Potency
1,CCN(CC)S(=O)(=O)c1ccc(C(=O)Nc2cccc(C)c2)cc1,inactive
2,O=C(Cn1cnc2c(OCc3ccccc3)ncnc21)NCCCN1CCCC1=O,inactive
3,Cc1ccc(C)c(-c2ccc(=O)n(Cc3c(F)cccc3Cl)n2)c1,inactive
4,CCCNC(=O)C1CCC(CNS(=O)(=O)c2ccc3c(c2)CC(C)N3C(C)=O)CC1 (configuration not stated),inactive
5,CCOc1ccc(-c2n[nH]c(=S)n2Cc2ccccc2)cc1,inactive
6,COc1ccc(/C=C/C(=O)Nc2ccccc2Cl)cc1S(=O)(=O)N1CCOCC1,inactive
7,Cc1cc(/C=N/NC(=O)c2ccccc2F)c(C)n1-c1ccccc1,inactive
8,O=C(C1CCN(c2nnc(N3CCCC3=O)s2)CC1)N1CCN(c2cccc(C(F)(F)F)c2)CC1,inactive
9,CC(=O)c1cnc2nc(SCc3cccc(C)c3)nn2c1C,inactive
10,COc1ccc(N2CCN(C3CCN(S(=O)(=O)c4ccc(F)cc4)CC3)CC2)cc1,inactive
11,CCC(=O)N(Cc1cc2ccc(C)cc2[nH]c1=O)c1ccccc1OC,inactive
12,COc1cccc(NC(=O)c2nnn(CC(=O)Nc3cc(C)cc(C)c3)c2N)c1,inactive
13,CC(=O)[C@@]1(O)[C@H](C)CC2C3CC=C4CC(OP(=O)(O)O)CC[C@]4(C)C3CC[C@@]21C (some centres not stated),inactive
14,O=C(CC1(O)C(=O)Nc2ccccc21)c1cccc(Br)c1 (configuration not stated),inactive
15,O=C1NC(CCc2ccccc2)C(=O)N1Cc1ccccc1Cl (configuration not stated),inactive
16,CCOc1ccc(NS(=O)(=O)c2coc(C(N)=O)c2)cc1,inactive
17,CSc1nc(N)nc2c1ncn2CC(=O)NCC1CCCO1 (configuration not stated),inactive

# Source: PubChem BioAssay AID720517 (National Center for Advancing Translational Sciences (NCATS), 2013)
